High-throughput results as filed in PubChem.
D2 PAM-1: positively modulates the human D2 dopamine receptor allosterically; P14416; HEK293 T-REx D2, calcium flux, EC20 dopamine potentiation; potentiation, % at 10 µM; actives 0.34% (n = 340,000); AID 485347;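 active = potentiation over 3 SD above the plate norm, cut at about 30% in these data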
Target sequence (P14416 whole entry, looked up): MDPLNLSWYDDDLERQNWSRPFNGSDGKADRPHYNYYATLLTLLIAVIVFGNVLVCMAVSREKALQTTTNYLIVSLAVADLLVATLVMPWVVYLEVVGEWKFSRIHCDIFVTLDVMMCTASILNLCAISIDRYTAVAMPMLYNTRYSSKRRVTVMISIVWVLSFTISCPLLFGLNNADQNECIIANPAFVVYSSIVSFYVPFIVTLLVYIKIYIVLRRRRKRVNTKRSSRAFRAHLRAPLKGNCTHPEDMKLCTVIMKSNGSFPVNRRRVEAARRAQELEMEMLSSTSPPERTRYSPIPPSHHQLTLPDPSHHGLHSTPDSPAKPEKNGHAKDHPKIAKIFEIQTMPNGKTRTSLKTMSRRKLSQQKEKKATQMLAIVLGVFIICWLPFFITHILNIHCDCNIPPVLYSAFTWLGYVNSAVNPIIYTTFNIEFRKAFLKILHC
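Tetracycline-induced HEK293 T-REx cells force-coupled to calcium signalling expressed D2; compounds were pin-added after a 10 s baseline, read kinetically 180 s, then an EC20 dopamine challenge followed with a further 180 s calcium read.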
D2 PAM-2: positive allosteric modulators of human D2 dopamine receptor. DiscoveRx D2 beta-arrestin cells, luminescence, 90 min; 100% = 57 uM dopamine signal. potentiation, % (concentration not given with the values). actives 0.23% (n = 360,000); in the data active = potentiation above about 50%
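D2 cells co-treated with compound plus 50 nM dopamine (EC20) for 90 min at 37 deg C to detect potentiation. Beta-arrestin recruitment was read as enzyme-fragment luminescence after 1 h at ambient temperature. Full response was set by 57 uM dopamine.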
D2 ag-1: D2 dopamine receptor (human) agonism; P14416; HEK293 T-REx D2 cells, calcium flux agonist mode; AID 485358; actives 0.53% (n = 340,000); activation, % at 2 µM;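 active = activation over 3 SD above normal in the single-dose calcium agonist read, cut at about 30% in these data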
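Agonism scored from kinetic calcium signal (1 read/sec, 180 s) following compound pin transfer, after a 10 s baseline. Cells: HEK293 Trex line expressing inducible D2 receptor coupled to calcium, dye-loaded after overnight culture at 30 C.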
D2 ag-2: activates the human D2 dopamine receptor | DiscoveRx PathHunter D2 beta-arrestin, luminescence, 90 min; 100% = 57 uM dopamine signal | actives 0.084% (n = 360,000) | activation, % (test concentration not listed); in the data active = activation above about 40%
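DiscoveRx PathHunter D2 beta-arrestin cells (2,100/well) attached overnight, then compound-stimulated 90 min at 37 C in HBSS/10 mM HEPES/0.1% Tween-20 buffer; beta-galactosidase complementation read by luminescence after 1 h at ambient temperature. Dopamine 57 uM final (EC100) as control.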
D2 antagonist: antagonizes the human D2 dopamine receptor; P14416; HEK293 TREx D2 cells, calcium flux, dopamine EC80; inhibition, % at 10 µM; actives 2% (n = 340,000); AID 485344; in the data active = inhibition above about 30%; inactive = below that, where a call was filed
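HEK293 T-REx D2 cells, tet-induced, calcium dye no-wash. Cpd pintool add, 180 s kinetic, then EC80 DA, 180 s kinetic. Ca flux read.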
Each line names hits and unclear results; the compound was inactive in the other large screens. An excerpt weighted towards active compounds, which were near 2.4% of everything screened.

COc1cc(C(=S)N2CCOCC2)ccc1OC(=O)c1ccc([N+](=O)[O-])cc1[N+](=O)[O-]	D2 PAM-2 61, D2 ag-2 59
CCCn1c(SCC(=O)N2CCc3ccccc32)nnc1-c1ccco1	none
Cn1cccc1-c1cc(C(=O)N/N=C/c2ccc(F)cc2)[nH]n1	D2 antagonist 61 (no result: D2 PAM-1)
Cc1cccc(OC(=O)CSc2nnc(-c3ccc4c(c3)OCO4)o2)c1C	none (no result: D2 PAM-2, D2 ag-2, D2 antagonist)
N#Cc1ccccc1COC(=O)CCN=C1NS(=O)(=O)c2ccccc21	none (no result: D2 PAM-1, D2 ag-1, D2 antagonist)
COCCCn1c(=O)c2sccc2n(Cc2cccc(C)c2)c1=O	D2 antagonist 41.1
Cc1ccc(S(=O)(=O)N2CCN(C(=O)C(C)Cn3nc(C)c(C)c3C)CC2)cc1 (centres undefined)	none
COc1ccccc1C(=O)NCCC(=O)NC(C)c1ccc(-n2ccnc2)cc1 (centres undefined)	D2 antagonist 32.7
CSc1ccc(CCNC(=O)CN2C(=O)COc3ccc(S(=O)(=O)N4CCCC4)cc32)cc1	none (no result: D2 PAM-2, D2 ag-2, D2 antagonist)
Cc1cccc(N2CCN(C(=O)Cn3c(C)c4cnn(-c5ccccc5)c(=O)c4c3C)CC2)c1C	none (no result: D2 PAM-2, D2 ag-2, D2 antagonist)
COc1ccc(NC(=S)N2CCN(C(=O)c3ccco3)CC2)c(OC)c1	none
CC(C)NS(=O)(=O)c1ccc2nc(NC(=O)c3cncc(Br)c3)sc2c1	none (no result: D2 PAM-2, D2 ag-2, D2 antagonist)
CCOC(=O)N1CCN(C(=O)Nc2ccccc2)CC1	D2 antagonist 31
Cc1oc(-c2cccs2)nc1CN1CCC(c2ccccc2)CC1	D2 antagonist 83
COC(=O)c1cc2c(ccn2-c2ccc(F)cc2)n1Cc1ccc(C#N)cc1	none
COc1ccc(C(=O)NNC(=O)c2ccc(C(C)(C)C)cc2)cc1	none (no result: D2 PAM-1)
CCN(CC)CCn1c(NCc2cc(OC)ccc2OC)nc2ccccc21	none
O=C1C(Nc2ccccc2)=C(N2CCCCC2)C(=O)c2ccccc21	none
CC(Oc1ccc(Br)cc1)C(=O)NC1CCN(Cc2ccccc2)CC1 (centres undefined)	D2 antagonist 64
COCC(=O)N(Cc1nc2sc(C)c(C)c2c(=O)[nH]1)C1CCCCC1	D2 antagonist 31.1
Cc1ccc(C(C)C)c(OCCNCCc2ccccc2)c1	D2 antagonist 41
O=C(Nc1cccc2c1CCCC2)c1cc([N+](=O)[O-])cc([N+](=O)[O-])c1	D2 PAM-2 62
O=C(Cc1ccc(Cl)cc1)Nc1ccc(N2CCN(C(=O)c3ccco3)CC2)cc1	D2 PAM-1 32.2
CC(=O)N(C(C)=O)N1C(=O)c2cccc3c(N4CCOCC4)ccc(c23)C1=O	none
Cc1ccc(C(=O)Nc2cc3cc(Cl)ccc3oc2=O)cc1	none (no result: D2 PAM-2, D2 ag-2, D2 antagonist)
CCOC(=O)N1CCN(CC(O)COc2ccc(C(C)C)c(C)c2)CC1 (centres undefined)	D2 ag-1 31
COC(=O)c1cc(S(=O)(=O)n2nc(C)c(Br)c2C)c(Cl)cc1Cl	D2 PAM-2 53.5
Cc1ccc(Cn2nnc3c(=O)[nH]c(C4CCCN(S(=O)(=O)c5ccc(F)cc5)C4)nc32)cc1 (centres undefined)	none (no result: D2 PAM-1)
O=C(Nc1ccccn1)NC1CCCCC1	none
COc1ccc(CCNC(=O)Cn2cc(C(=O)c3ccc(Cl)cc3)c(=O)c3ccc(C)nc32)cc1OC	none (no result: D2 PAM-2, D2 ag-2, D2 antagonist)
NS(=O)(=O)c1ccc(CCNC(=O)Cn2c(-c3cccs3)cc3ccccc32)cc1	none (no result: D2 PAM-2, D2 ag-2, D2 antagonist)
COc1ccc(NC(=O)C2CCCN2S(=O)(=O)c2ccc(F)cc2)cc1 (centres undefined)	D2 antagonist 30.4
CN(C(=O)CSc1nnc(-c2ccc([N+](=O)[O-])cc2)o1)c1ccccc1	none (no result: D2 PAM-2, D2 ag-2, D2 antagonist)
Cc1ccc(NC(=O)N(C2=NCC(C)S2)c2ccccc2)cc1 (centres undefined)	none (no result: D2 PAM-1, D2 ag-1, D2 antagonist)
COc1ccccc1NC(=O)N1c2ccccc2Sc2ccccc21	none (no result: D2 PAM-2, D2 ag-2, D2 antagonist)
C=CCC(CC=C)(CNC(=O)C(=O)Nc1cccc(C(F)(F)F)c1)c1ccccc1	none (no result: D2 PAM-2, D2 ag-2, D2 antagonist)
C=CCn1c(/N=C/c2ccc(N(C)C)cc2)nc2ccccc21	none (no result: D2 PAM-1, D2 ag-1, D2 antagonist)
O=C(ONC1=NCCCCC1)c1cccc([N+](=O)[O-])c1	D2 PAM-2 55
Clc1ccc(OCCCN2CCCC2)cc1Cl	none
